Reference: ChEMBL document CHEMBL1961873, “Compounds: GSK PKIS; Assays: Nanosyn kinase panel” (2012)

How the values were obtained:
[1] = target: MAP/microtubule affinity-regulating kinase 3 (Homo sapiens) (UniProt P27448); settings: at 1 µM;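 further: reported values are averaged percent inhibition of MARK3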
[2] = target: T1, MAP/microtubule affinity-regulating kinase 4 (Homo sapiens) (UniProt Q96L34); settings: at 0.1 µM
T1 sequence (whole entry): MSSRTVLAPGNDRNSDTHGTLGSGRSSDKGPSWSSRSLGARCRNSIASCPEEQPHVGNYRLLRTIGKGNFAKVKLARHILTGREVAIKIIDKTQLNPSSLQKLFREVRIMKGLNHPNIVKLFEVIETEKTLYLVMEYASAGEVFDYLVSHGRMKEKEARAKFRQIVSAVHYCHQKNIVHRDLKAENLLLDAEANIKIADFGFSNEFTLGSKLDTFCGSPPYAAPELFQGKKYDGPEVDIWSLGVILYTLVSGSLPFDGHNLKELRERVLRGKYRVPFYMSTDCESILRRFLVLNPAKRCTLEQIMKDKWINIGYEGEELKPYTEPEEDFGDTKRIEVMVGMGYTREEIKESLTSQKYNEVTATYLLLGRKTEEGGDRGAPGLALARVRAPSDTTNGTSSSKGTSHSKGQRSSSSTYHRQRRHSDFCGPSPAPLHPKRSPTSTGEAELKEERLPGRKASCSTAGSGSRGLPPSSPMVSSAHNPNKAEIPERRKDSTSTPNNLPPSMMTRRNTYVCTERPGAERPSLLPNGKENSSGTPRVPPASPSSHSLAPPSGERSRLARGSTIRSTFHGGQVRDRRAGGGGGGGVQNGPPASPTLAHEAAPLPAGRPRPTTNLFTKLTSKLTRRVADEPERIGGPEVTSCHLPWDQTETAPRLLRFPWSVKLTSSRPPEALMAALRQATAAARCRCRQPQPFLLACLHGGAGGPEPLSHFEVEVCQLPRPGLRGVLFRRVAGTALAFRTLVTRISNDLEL

[3] = target: T1, MAP/microtubule affinity-regulating kinase 4 (Homo sapiens); settings: at 1 µM
[4] = target: Maternal embryonic leucine zipper kinase (Homo sapiens) (UniProt Q14680); settings: at 0.1 µM
[5] = target: Maternal embryonic leucine zipper kinase (Homo sapiens) (UniProt Q14680); settings: at 1 µM
[6] = target: MAP kinase-interacting serine/threonine-protein kinase 1 (Homo sapiens) (UniProt Q9BUB5); settings: at 0.1 µM
[7] = target: MAP kinase-interacting serine/threonine-protein kinase 1 (Homo sapiens) (UniProt Q9BUB5); settings: at 1 µM
[8] = target: MAP kinase-interacting serine/threonine-protein kinase 2 (Homo sapiens) (UniProt Q9HBH9); settings: at 0.1 µM
[9] = target: MAP kinase-interacting serine/threonine-protein kinase 2 (Homo sapiens) (UniProt Q9HBH9); settings: at 1 µM
[10] = target: Serine/threonine-protein kinase MARK2 (Homo sapiens) (UniProt Q7KZI7); settings: at 0.1 µM
[11] = target: Serine/threonine-protein kinase MARK2 (Homo sapiens) (UniProt Q7KZI7); settings: at 1 µM
[12] = target: PAS domain-containing serine/threonine-protein kinase (Homo sapiens) (UniProt Q96RG2); settings: at 0.1 µM
[13] = target: PAS domain-containing serine/threonine-protein kinase (Homo sapiens) (UniProt Q96RG2); settings: at 1 µM
[14] = target: Phosphorylase b kinase gamma catalytic chain, skeletal muscle/heart isoform (Homo sapiens) (UniProt Q16816); settings: at 0.1 µM
[15] = target: Phosphorylase b kinase gamma catalytic chain, skeletal muscle/heart isoform (Homo sapiens) (UniProt Q16816); settings: at 1 µM
[16] = target: T2, Phosphorylase b kinase gamma catalytic chain, liver/testis isoform (Homo sapiens) (UniProt P15735); settings: at 0.1 µM
T2 sequence (whole entry): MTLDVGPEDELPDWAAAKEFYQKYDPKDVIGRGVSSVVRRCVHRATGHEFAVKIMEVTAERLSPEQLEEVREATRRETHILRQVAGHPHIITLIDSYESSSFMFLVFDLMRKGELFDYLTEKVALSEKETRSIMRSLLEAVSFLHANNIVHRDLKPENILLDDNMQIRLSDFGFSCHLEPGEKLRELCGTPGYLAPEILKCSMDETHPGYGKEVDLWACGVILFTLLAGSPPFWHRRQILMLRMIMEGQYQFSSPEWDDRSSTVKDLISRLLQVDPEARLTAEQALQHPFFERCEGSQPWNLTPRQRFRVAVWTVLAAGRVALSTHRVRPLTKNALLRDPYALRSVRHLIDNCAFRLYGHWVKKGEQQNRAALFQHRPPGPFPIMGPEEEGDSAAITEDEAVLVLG

[17] = target: T2, Phosphorylase b kinase gamma catalytic chain, liver/testis isoform (Homo sapiens); settings: at 1 µM
[18] = target: Serine/threonine-protein kinase pim-1 (Homo sapiens) (UniProt P11309); settings: at 0.1 µM
[19] = target: Serine/threonine-protein kinase pim-1 (Homo sapiens) (UniProt P11309); settings: at 1 µM
[20] = target: Serine/threonine-protein kinase pim-2 (Homo sapiens) (UniProt Q9P1W9); settings: at 0.1 µM;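 further: reported value is the mean percent inhibition of PIM2, measured in the GSK PKIS kinase inhibitor set screen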
Sequence of Serine/threonine-protein kinase pim-2 (Homo sapiens) (Q9P1W9 whole entry, looked up): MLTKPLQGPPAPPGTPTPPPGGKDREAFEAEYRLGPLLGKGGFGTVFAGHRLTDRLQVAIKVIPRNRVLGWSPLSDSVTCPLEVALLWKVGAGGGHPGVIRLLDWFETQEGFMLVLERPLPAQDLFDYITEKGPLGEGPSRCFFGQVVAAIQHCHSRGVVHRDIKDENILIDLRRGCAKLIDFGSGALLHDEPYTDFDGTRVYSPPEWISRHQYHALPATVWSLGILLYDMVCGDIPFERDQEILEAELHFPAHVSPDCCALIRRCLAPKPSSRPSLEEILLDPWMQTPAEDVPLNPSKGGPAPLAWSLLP

Sequence of MAP kinase-interacting serine/threonine-protein kinase 2 (Homo sapiens) (Q9HBH9 whole entry, looked up): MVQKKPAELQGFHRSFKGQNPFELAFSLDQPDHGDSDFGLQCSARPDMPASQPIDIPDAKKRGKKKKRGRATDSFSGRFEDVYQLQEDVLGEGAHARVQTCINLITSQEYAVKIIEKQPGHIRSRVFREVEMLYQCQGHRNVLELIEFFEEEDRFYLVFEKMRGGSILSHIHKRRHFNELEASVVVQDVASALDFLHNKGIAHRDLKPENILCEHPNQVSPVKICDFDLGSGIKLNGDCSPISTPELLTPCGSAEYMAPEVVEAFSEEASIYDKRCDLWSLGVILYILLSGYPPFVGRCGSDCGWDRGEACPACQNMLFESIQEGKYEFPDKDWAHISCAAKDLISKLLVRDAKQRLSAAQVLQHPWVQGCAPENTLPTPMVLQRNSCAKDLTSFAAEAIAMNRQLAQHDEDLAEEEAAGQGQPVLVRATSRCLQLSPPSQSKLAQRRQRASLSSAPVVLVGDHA
Sequence of MAP/microtubule affinity-regulating kinase 3 (Homo sapiens) (P27448 whole entry, looked up): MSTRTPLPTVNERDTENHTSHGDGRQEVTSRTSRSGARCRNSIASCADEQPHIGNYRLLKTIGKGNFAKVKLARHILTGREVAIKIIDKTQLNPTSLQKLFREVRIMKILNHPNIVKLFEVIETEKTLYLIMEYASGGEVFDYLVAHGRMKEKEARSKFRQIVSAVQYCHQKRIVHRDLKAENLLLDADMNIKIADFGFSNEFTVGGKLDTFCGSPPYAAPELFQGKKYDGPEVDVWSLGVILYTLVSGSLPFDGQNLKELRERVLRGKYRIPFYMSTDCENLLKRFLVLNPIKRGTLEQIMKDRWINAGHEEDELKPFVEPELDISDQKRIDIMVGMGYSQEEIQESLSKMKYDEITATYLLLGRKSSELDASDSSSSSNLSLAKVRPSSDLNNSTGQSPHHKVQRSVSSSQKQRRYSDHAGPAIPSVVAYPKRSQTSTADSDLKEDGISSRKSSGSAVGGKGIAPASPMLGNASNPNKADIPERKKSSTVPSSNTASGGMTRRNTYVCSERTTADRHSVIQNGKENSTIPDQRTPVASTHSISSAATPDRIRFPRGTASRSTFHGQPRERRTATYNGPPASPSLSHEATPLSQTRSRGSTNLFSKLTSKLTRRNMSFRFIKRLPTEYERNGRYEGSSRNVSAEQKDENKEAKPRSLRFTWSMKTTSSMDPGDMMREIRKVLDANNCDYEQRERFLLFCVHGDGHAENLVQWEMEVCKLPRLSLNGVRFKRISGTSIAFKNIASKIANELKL
Sequence of PAS domain-containing serine/threonine-protein kinase (Homo sapiens) (Q96RG2 whole entry, the tested form may be a part, canonical isoform): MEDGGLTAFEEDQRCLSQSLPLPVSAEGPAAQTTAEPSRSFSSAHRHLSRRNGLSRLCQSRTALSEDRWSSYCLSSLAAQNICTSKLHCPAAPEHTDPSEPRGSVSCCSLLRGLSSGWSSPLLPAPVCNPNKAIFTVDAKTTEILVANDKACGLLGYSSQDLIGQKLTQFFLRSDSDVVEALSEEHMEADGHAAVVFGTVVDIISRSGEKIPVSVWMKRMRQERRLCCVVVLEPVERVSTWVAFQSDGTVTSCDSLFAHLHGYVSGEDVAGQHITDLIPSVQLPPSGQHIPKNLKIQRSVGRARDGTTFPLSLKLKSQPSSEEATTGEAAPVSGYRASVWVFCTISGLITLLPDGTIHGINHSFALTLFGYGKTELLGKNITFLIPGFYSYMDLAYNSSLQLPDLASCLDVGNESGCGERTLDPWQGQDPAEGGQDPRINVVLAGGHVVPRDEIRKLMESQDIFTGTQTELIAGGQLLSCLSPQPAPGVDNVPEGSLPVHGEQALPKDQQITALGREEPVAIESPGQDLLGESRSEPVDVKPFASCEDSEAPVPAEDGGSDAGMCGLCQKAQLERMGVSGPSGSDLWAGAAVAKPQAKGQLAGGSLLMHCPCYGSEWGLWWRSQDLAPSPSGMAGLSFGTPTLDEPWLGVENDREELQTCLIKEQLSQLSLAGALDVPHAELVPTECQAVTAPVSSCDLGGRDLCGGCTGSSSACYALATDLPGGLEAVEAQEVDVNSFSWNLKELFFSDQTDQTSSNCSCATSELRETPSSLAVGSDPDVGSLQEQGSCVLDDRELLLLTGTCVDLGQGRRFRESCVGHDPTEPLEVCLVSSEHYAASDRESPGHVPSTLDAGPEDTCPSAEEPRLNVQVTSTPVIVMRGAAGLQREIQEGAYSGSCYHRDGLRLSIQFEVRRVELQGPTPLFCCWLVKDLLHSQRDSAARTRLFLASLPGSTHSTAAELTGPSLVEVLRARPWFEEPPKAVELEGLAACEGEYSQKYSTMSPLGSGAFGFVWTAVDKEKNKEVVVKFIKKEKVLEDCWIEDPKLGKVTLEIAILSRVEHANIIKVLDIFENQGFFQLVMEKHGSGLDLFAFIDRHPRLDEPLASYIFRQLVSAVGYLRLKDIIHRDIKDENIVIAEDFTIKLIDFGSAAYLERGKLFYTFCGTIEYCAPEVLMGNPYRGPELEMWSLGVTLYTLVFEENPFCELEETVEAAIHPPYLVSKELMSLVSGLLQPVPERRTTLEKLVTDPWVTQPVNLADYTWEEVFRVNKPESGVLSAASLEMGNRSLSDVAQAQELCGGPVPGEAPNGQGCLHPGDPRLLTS
Sequence of Serine/threonine-protein kinase MARK2 (Homo sapiens) (Q7KZI7 whole entry, the tested form may be a part): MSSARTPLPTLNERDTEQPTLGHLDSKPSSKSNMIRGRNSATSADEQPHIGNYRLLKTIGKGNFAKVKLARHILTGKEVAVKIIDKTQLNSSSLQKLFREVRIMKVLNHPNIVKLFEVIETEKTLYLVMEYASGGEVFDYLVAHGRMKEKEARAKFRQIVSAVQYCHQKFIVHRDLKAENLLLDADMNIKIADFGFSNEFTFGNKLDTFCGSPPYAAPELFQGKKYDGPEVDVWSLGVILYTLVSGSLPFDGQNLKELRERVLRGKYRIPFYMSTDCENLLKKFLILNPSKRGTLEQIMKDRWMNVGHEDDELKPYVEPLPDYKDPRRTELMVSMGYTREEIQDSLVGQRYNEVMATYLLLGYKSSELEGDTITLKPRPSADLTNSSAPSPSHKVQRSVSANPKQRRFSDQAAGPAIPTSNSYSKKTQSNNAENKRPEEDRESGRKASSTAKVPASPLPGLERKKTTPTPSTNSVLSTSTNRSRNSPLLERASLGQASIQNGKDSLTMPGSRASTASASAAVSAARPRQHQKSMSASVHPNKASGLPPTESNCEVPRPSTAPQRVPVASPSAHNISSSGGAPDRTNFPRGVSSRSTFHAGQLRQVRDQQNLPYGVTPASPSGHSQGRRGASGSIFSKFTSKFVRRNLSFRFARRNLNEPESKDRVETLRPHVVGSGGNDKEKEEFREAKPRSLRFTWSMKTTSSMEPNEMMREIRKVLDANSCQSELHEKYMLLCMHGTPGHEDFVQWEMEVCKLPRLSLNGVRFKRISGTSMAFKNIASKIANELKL
Sequence of Phosphorylase b kinase gamma catalytic chain, skeletal muscle/heart isoform (Homo sapiens) (Q16816 whole entry, looked up, canonical isoform): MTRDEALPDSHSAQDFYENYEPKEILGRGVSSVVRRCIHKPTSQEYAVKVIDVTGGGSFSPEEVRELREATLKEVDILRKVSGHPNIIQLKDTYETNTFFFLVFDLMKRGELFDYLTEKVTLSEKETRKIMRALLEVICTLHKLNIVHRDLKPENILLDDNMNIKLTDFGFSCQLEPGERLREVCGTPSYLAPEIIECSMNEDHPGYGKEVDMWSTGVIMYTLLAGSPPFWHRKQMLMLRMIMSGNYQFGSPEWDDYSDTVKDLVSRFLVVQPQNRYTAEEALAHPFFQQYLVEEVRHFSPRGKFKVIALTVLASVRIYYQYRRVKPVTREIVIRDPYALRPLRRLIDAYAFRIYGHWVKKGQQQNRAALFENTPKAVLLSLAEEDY
Sequence of Serine/threonine-protein kinase pim-1 (Homo sapiens) (P11309 whole entry, looked up): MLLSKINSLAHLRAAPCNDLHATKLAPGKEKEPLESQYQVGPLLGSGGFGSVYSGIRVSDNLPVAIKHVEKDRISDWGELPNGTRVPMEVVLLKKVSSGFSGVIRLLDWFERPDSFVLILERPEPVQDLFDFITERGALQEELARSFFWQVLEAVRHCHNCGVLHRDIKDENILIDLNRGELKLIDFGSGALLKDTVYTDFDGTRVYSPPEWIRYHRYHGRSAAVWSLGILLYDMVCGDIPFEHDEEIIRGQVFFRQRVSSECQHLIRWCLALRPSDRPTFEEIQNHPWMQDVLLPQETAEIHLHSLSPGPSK
Sequence of Maternal embryonic leucine zipper kinase (Homo sapiens) (Q14680 whole entry, looked up): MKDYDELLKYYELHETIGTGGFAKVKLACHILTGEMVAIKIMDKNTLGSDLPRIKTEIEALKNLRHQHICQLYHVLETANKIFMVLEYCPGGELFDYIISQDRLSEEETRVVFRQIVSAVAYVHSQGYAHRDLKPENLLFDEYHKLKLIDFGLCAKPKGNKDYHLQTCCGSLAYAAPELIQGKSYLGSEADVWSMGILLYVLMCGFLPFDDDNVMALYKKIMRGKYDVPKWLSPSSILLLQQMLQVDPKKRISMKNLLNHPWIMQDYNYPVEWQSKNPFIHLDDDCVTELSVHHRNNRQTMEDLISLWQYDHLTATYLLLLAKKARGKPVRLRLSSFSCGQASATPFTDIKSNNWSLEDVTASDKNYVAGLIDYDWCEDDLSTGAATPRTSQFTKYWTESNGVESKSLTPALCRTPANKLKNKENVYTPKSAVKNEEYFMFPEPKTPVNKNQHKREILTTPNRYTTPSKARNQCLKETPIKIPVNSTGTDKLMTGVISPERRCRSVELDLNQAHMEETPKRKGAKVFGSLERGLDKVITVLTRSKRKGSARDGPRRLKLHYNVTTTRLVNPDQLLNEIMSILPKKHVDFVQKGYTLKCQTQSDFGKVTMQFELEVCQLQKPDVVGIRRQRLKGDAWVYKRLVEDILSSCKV

`CC(C)c1ccc2c(c1)NC(=O)/C2=N/Nc1ccc(S(N)(=O)=O)cc1` was tested, and the inhibition [1] was -2.09%, the inhibition [2] was -0.86% and the inhibition [3] was 0.13%. The inhibition [4] was 0.88%, the inhibition [5] was 0.52% and the inhibition [6] was 1.43%. For the same molecule, the inhibition [7] was 2.29%, the inhibition [8] was 0.22% and the inhibition [9] was 2.57%. It also gave an inhibition [10] of -1.41%, an inhibition [11] of -0.8% and an inhibition [12] of 1.25%. It also gave an inhibition [13] of 0.24%, an inhibition [14] of -0.83% and an inhibition [15] of 1.14%. For the same molecule, the inhibition [16] was 0.03%, the inhibition [17] was 0.32% and the inhibition [18] was 0.27%. It also gave an inhibition [19] of -0.22% and an inhibition [20] of -0.21%.

Molecule `COc1cc(Nc2nccc(-c3cnn4ncccc34)n2)cc(OC)c1` has an inhibition [1] of 34.1%, an inhibition [2] of 3.44% and an inhibition [3] of 22.1%. It also gave an inhibition [4] of 7.1%, an inhibition [5] of 43.9% and an inhibition [6] of 1.97%. For the same molecule, the inhibition [7] was 10.2%, the inhibition [8] was 3.13% and the inhibition [9] was 17.2%. It also gave an inhibition [10] of 2.81%, an inhibition [11] of 20% and an inhibition [12] of 0.79%. For the same molecule, the inhibition [13] was -0.31%, the inhibition [14] was 7.9% and the inhibition [15] was 39.2%. It also gave an inhibition [16] of 2.69%, an inhibition [17] of 15.6% and an inhibition [18] of 1.41%. The inhibition [19] was 6.3% and the inhibition [20] was 1.22%.

With `NS(=O)(=O)c1cccc(-c2cc3ccncc3cc2OCc2ccccc2)c1` the inhibition [1] was 9.67%, the inhibition [2] was 2.91% and the inhibition [3] was 6.29%. It also gave an inhibition [4] of 4.44%, an inhibition [5] of 6.24% and an inhibition [6] of 3.03%. For the same molecule, the inhibition [7] was 6.7%, the inhibition [8] was 3.83% and the inhibition [9] was 25.1%. The inhibition [10] was 3.3%, the inhibition [11] was 4.78% and the inhibition [12] was 0.61%. For the same molecule, the inhibition [13] was -0.76%, the inhibition [14] was 4.05% and the inhibition [15] was 7.24%. For the same molecule, the inhibition [16] was 4.91%, the inhibition [17] was 3.55% and the inhibition [18] was 1.01%. It also gave an inhibition [19] of 0.91% and an inhibition [20] of 0.27%.

`CCS(=O)(=O)c1ccc(OC)c(Nc2ncc(-c3cccc(OC)c3)o2)c1` was tested, and the inhibition [1] was 2.05%, the inhibition [2] was 0.15% and the inhibition [3] was 1.64%. For the same molecule, the inhibition [4] was 2.89%, the inhibition [5] was 11.4% and the inhibition [6] was 4.25%. It also gave an inhibition [7] of 17%, an inhibition [8] of 1.44% and an inhibition [9] of 10.6%. It also gave an inhibition [10] of -0.52%, an inhibition [11] of 1.4% and an inhibition [12] of 0.21%. For the same molecule, the inhibition [13] was -1.97%, the inhibition [14] was 1.03% and the inhibition [15] was 18.3%. The inhibition [16] was 2.69%, the inhibition [17] was -0.05% and the inhibition [18] was 1.53%. For the same molecule, the inhibition [19] was 2.93% and the inhibition [20] was 0.07%.

`C[C@@H](Oc1cc(-n2cnc3ccc(OCC4CCN(C)CC4)cc32)sc1C(N)=O)c1ccccc1C(F)(F)F` gave an inhibition [1] of 57.6%, an inhibition [2] of 8.72% and an inhibition [3] of 49.9%. For the same molecule, the inhibition [4] was 0.09%, the inhibition [5] was 22% and the inhibition [6] was 0.35%. The inhibition [7] was 1.61%, the inhibition [8] was 1.1% and the inhibition [9] was 4.25%. For the same molecule, the inhibition [10] was 8.53%, the inhibition [11] was 43.4% and the inhibition [12] was 1.41%. For the same molecule, the inhibition [13] was 2.84%, the inhibition [14] was 1.57% and the inhibition [15] was 7.24%. The inhibition [16] was -1.2%, the inhibition [17] was 10.8% and the inhibition [18] was 18.7%. The inhibition [19] was 68.4% and the inhibition [20] was 0.26%.

`COc1cccc(-n2nc(C)c3c(N/N=C(\C)c4ccncc4)ncnc32)c1` showed an inhibition [1] of 0.26%, an inhibition [2] of -0.19% and an inhibition [3] of -0.43%. For the same molecule, the inhibition [4] was -0.32%, the inhibition [5] was 1.96% and the inhibition [6] was 0.47%. For the same molecule, the inhibition [7] was 1.1%, the inhibition [8] was -0.51% and the inhibition [9] was 0.76%. The inhibition [10] was -0.2%, the inhibition [11] was 0.88% and the inhibition [12] was 1.38%. The inhibition [13] was 0.57%, the inhibition [14] was 0.48% and the inhibition [15] was 2.64%. The inhibition [16] was 0.83%, the inhibition [17] was 0.29% and the inhibition [18] was -0.49%. For the same molecule, the inhibition [19] was 0.18% and the inhibition [20] was -0.5%.

`Cc1cc(Cl)cc2c1NC(=O)C2=NNc1ccc(S(N)(=O)=O)cc1` gave an inhibition [1] of 1.21%, an inhibition [2] of -0.63% and an inhibition [3] of -0.34%. It also gave an inhibition [4] of 0.8%, an inhibition [5] of 0.86% and an inhibition [6] of 1.47%. It also gave an inhibition [7] of 6.58%, an inhibition [8] of 1.41% and an inhibition [9] of 4.45%. For the same molecule, the inhibition [10] was 0.48%, the inhibition [11] was -0.15% and the inhibition [12] was 0.48%. For the same molecule, the inhibition [13] was 1.94%, the inhibition [14] was 3.63% and the inhibition [15] was 6.02%. It also gave an inhibition [16] of 2.58%, an inhibition [17] of 5.19% and an inhibition [18] of 0.03%. The inhibition [19] was 1.28% and the inhibition [20] was -0.12%.
